Test results from the supplement of paper PMC12350171.
Counter-ions that a name gives are not always drawn.

tested on: Haemophilus parainfluenzae; test: growth AUC normalised to DMSO control (fraction of control); higher = less growth inhibition, active = hit call of the paper; conditions: 20 µM;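 active = AUC significantly below DMSO controls by Student t-fit with adjusted P under 0.01; inactive = not significantly reduced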
Outline: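 Three biological replicates were carried out, with OD578 read hourly for 24 h. Before inoculation at a starting OD578 of 0.01, pathogens were passaged anaerobically twice; plates were pre-reduced mGAM containing 20 μM compound and 1% DMSO, sealed with breathable membranes, and the Haemophilus parainfluenzae medium carried added hemin and NAD. Area under each growth curve was calculated by the trapezoidal rule up to the exponential-to-stationary transition and normalised to DMSO controls on the same plate.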

Row | Compound | growth AUC normalised to DMSO control
1 | Cc1onc(-c2c(Cl)cccc2Cl)c1C(=O)N[C@@H]1C(=O)N2[C@@H]1SC(C)(C)[C@@H]2C(=O)O [Dicloxacillin sodium salt hydrate] | 0.893 (inactive)
2 | Oc1ncnc2[nH]ncc12 [Allopurinol] | 1.01 (inactive)
3 | COc1cc([S+](C)[O-])ccc1-c1nc2cccnc2[nH]1 (centres undefined) [Sulmazole] | 1 (inactive)
4 | N=C(N)NCC1COC2(CCCCC2)O1 (centres undefined) [Guanadrel sulfate] | 0.967 (inactive)
